# Screening results: PubChem, National Center for Advancing Translational Sciences (NCATS)
# Shown are actives, neighbours in structure and some others; about 6.9% of the full set was active somewhere.
# Vif-A3G inh = inhibitors of Vif-APOBEC3G interaction; HeLa A3G-eYFP + Vif (tagged APOBEC3G with the HIV-1 protein that degrades it), YFP fluorescence, overnight; Potency, µM (series often up to 46.1 µM), for the others: at the highest dose activity, negative = active, hits mostly inhibitors; actives 0.076% (n = 410,000); AID 602310; Q9HC16; further: potency means the concentration at half of the fitted maximal effect; on the % scale 0 is the no-effect control and ±100 the full control effect; nearly all actives have a fitted effect of over 60% in size
# Target sequence (Q9HC16 whole entry, looked up): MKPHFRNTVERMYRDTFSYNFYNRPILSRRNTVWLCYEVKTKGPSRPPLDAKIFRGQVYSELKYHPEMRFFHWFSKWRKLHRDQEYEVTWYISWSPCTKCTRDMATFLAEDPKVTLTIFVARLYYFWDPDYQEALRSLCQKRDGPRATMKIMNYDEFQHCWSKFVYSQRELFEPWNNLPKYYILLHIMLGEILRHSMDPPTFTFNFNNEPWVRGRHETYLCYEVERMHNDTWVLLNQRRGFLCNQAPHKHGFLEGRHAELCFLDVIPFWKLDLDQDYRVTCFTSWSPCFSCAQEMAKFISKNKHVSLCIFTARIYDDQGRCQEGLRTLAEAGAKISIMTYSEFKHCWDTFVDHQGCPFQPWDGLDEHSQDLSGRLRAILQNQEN
#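 HeLa cells stably expressing Vif and C-terminally eYFP-tagged A3G, seeded overnight at 37 deg C, then exposed to compound by pintool overnight at 37 deg C. Rise in yellow fluorescence (Ex 488/Em 500-530, Acumen) marks blocked Vif-driven A3G degradation.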
# SW480 rereplic = DNA re-replication induction in SW480 cells; actives 1.8% (n = 340,000); Potency, µM (titrated, usually from 46.1 µM), without a hit: top-dose re-replication activation, most hits filed as activators; AID 624297; SW480 DNA re-replication, Hoechst DNA content imaging, 48 h; further: potency means the concentration at half of the fitted maximal effect; % of control where 0% means no effect; nearly all actives have a fitted effect of over 55% in size
#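 250 cells/well; 23 nL cpd via pin tool; 48 hr, 37 C, 5% CO2; Hoechst 40 min; imager read of total nuclear intensity, ex 405/em 500-530 nm.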
# Giardia kill = kills Giardia lamblia; Giardia lamblia trophozoite viability; activity change, % at 7.66 µM, hits read low; actives 0.15% (n = 340,000); in the data active means activity change below about -80%; inconclusive means between about -30% and that limit;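 further: parasites exposed to compound for two days anaerobically before the ATP read; on the % scale 0 is the no-effect control and ±100 the full control effect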
#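 Viability, read as ATP luminescence: trophozoites at 100 cells/well, compound added, 48 hrs anaerobic at 37 deg C, then 15-30 min room-temperature development before reading.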
# Vif-APOBEC3F blk = Vif-A3F binding inhibition; AID 602313; actives 0.2% (n = 390,000); Potency, µM (doses to about 46.1 µM), for the others: at the top dose activity, negative = active; HeLa A3F-eYFP + Vif (tagged APOBEC3F with the HIV-1 protein that degrades it), YFP fluorescence increase; further: potency means the concentration at half of the fitted maximal effect; % of control where 0% means no effect; nearly all actives have a fitted effect of over 65% in size
#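 HeLa cells stably expressing Vif plus C-terminally eYFP-tagged A3F were seeded, incubated overnight at 37 deg C, dosed with compound, incubated overnight again at 37 deg C. Yellow fluorescence (Ex 488/Em 500-530) reported blocked Vif-mediated A3F-eYFP degradation.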
# IL1B secr inh = inflammasome signaling inhibition, IL-1 beta readout. THP-1 LPS/ATP IL-1B secretion, AlphaLISA, 16 h; stronger effect = lower value. AID 743279. actives 4.7% (n = 360,000). activity change, % at 57.5 µM; in the data active means activity change below about -50%; inconclusive means mostly about -30% to -49%; further: on the % scale 0 is the no-effect control and ±100 the full control effect
#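 Secreted IL-1B measured by AlphaLISA bead assay after 16 h compound exposure of THP-1 cells; compounds (final up to 57.5 uM) added 1 h before LPS (250 ng/mL) and ATP (1.25 mM) stimulation; lower signal means less secretion.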
# MCF10A rereplic = inducers of DNA re-replication in MCF 10A breast cells; actives 2.9% (n = 350,000); Potency, µM (titrated, usually from 46.1 µM), for inactives: at the top dose activity, positive = re-replication, actives largely listed as activators; MCF 10A DNA re-replication, Hoechst nuclear intensity, 48 h; further: potency means the concentration at half of the fitted maximal effect; % of control where 0% means no effect; nearly all actives have a fitted effect of over 50% in size
# Active calls of the source: *; ? = inconclusive; · = no result given. Unless noted, the call rests on the fitted dose curve; in most records, active means well fitted curve in the direction sought with a large enough effect; inconclusive means small, poorly fitted or top-dose-only effect, or another doubt; inactive means no such curve, though single readings can be large; an effect the other way counts as inactive or inconclusive.
SMILES,Vif-A3G inh,SW480 rereplic,Giardia kill,Vif-APOBEC3F blk,IL1B secr inh,MCF10A rereplic
COc1cc2nc(NCCCN3CCN(C)CC3)n3nc(-c4ccccc4)nc3c2cc1OC,3%,?,2,-8%,-110*,13µM*
COc1ccc(C2NN=C(c3c[nH]c4ccccc34)C2O)cc1 (configuration not stated),?,?,30,22µM*,-18,23%
CCOC(=O)C1CCCN(c2nc3c(S(=O)(=O)c4ccc(Br)cc4)nnn3c3ccsc23)C1 (configuration not stated),-1%,·,·,-5%,·,·
Cc1c(Cl)cccc1NC(=O)c1ccc2c(c1)CCCN2S(C)(=O)=O,-2%,·,·,-3%,·,·
COc1ccc2nc(Nc3sc4c(c3C(N)=O)CCCC4)sc2c1,?,3%,13,?,-100*,?
CCc1nnc(NC(=O)/C=C/c2ccco2)s1,0%,-11%,-10,2%,0,-2%
COc1ccc(C(=O)/C=C/c2cc(C(=O)O)cc3c2OCOC3)c(O)c1,-19%,3%,9,22%,-94*,18µM*
COc1ccc(/C=N/OC(=O)Nc2ccccc2OC)cc1,?,?,-1,1%,0,7.3µM*
CCc1nc2sc(C#N)c(N)c2c2c1CCCC2,1%,2%,-2,-7%,28,22%
CCN(CC(=O)NCc1ccc(Cl)cc1)C(=O)CSc1ccc(F)cc1,0%,-1%,10,?,-12,6%
C/C(=N\NC(=O)c1nnn(-c2nonc2N)c1CN(C)c1ccccc1)c1ccccc1O,1%,3.3µM*,5,0%,93,?
COC(=O)[C@@H]1C[C@@]2(O)[C@H](O)[C@H](O)[C@H](O)C[C@H]2N1Cc1ccc(-c2ccccc2)cc1,3%,-28%,-5,3%,-71*,0%
O=C(Nc1ccc(O)cc1)c1ccc(NC(=O)c2cccs2)cc1,-6%,-10%,11,-9%,-28,18µM*
CC(=O)c1ccccc1NC(=O)CSCc1nc2sc(C)c(C)c2c(=O)[nH]1,0%,-5%,0,3%,8,3%
COc1ccc(CN2COc3ccc4c(-c5ccccc5)cc(=O)oc4c3C2)cc1OC,-1%,·,·,-4%,·,·
Cc1cc(O)ccc1Nc1nc(-c2cccs2)cs1,-11%,-15%,-6,0%,-84*,16%
O=c1c2ccccc2nc2n1CCc1c-2[nH]c2ccccc12,-1%,3%,?,-9%,12,8%
CCOc1ccccc1CNC(=O)CN1C(=O)C2CCCCN2c2ccc(C(=O)N(C)C)cc21 (configuration not stated),-3%,·,·,-13%,·,·
Cc1ccc(NC(=O)C(C)c2ccc([N+](=O)[O-])cc2)cc1Cl (configuration not stated),-3%,-1%,-4,-6%,-104*,25%
CN(C)CCNC(=O)c1sc2nc(-c3ccccc3)cc(C(F)(F)F)c2c1N,?,?,-12,?,-99*,?
COc1ccc(/C=N/NC(=O)c2ccc(CN3c4cccc5cccc(c45)S3(=O)=O)cc2)cc1,-13%,1%,-9,1%,17,16%
CCn1c(=O)cc(OCC(=O)Nc2cc(OC)c(OC)c(OC)c2)c2ccccc21,1%,·,·,-2%,·,·
Cc1ccccc1NCC(=O)N=Nc1c(O)[nH]c2ccc([N+](=O)[O-])cc12,5µM*,-5%,-8,?,84,3%
O=c1cc(CCl)[nH]c2nc3ccccc3n12,-20%,18µM*,18,4%,-56*,?
O=C(Nc1ccc(Oc2nnc(-c3ccccc3)c3ccccc23)cc1)c1ccccc1,0%,12%,18,-16%,-62*,-5%
SMILES,Vif-A3G inh,SW480 rereplic,Giardia kill,Vif-APOBEC3F blk,IL1B secr inh,MCF10A rereplic
Cc1ccc(CCC(=O)Nc2ccc([N+](=O)[O-])cc2)o1,-1%,1%,-7,15%,-74*,14%
CCOC(=O)Cc1csc(NC(=O)CSc2nc(=O)[nH]c3c2CCC3)n1,0%,-3%,3,8%,-90*,5%
S=C(NC1CCCCC1)N1CCN(C/C=C/c2ccccc2)CC1,0%,0%,-24,2%,-51*,?
CC(CCc1ccccc1)NC(=O)COC(=O)c1ccc(S(C)(=O)=O)c([N+](=O)[O-])c1 (configuration not stated),-22%,?,1,5%,-108*,?
Cc1ccc(S(=O)(=O)Oc2ccccc2)cc1,-1%,-4%,9,10%,-3,-2%
Cc1ccc(-c2nnc(Nc3ccc(Br)cc3)c3ccccc23)cc1S(=O)(=O)N1CCCCC1,-9%,·,·,4%,·,·
CCOC(=O)c1c(C)n(S(=O)(=O)c2ccc(C)cc2)c2ccc(NS(=O)(=O)c3ccc(C)cc3)cc12,-10%,·,·,-1%,·,·
FC(F)(F)c1ccc(/C=N/NC(=S)NC2CCCCC2)cc1,0%,10%,-18,-5%,2,18µM*
Cc1nc(-c2ccccc2)nc2sc(C(=O)c3ccc(F)cc3)c(N)c12,-7%,16µM*,20,?,0,10µM*
Cc1c(CCO)c(=O)oc2n[nH]c(-c3ccccc3)c12,-1%,20%,18,2%,-61*,-6%
C[C@@H]1CC=C[C@H]2[C@H]1C(=O)N(Cc1ccccc1)[C@H]2c1ccc(-c2ccoc2)cc1F,-1%,3%,-18,?,11,18µM*
CCc1nc2c(OCCC3CCCCC3)cccn2c1N(C)C(=O)C1CC1,-4%,·,·,·,0,·
Cc1ccc(S(=O)(=O)N2CCCc3ccccc32)cc1,?,·,·,-13%,32,·
COCCCNCCCCOc1ccc(Br)cc1C,2%,?,-11,8%,-56*,?
COc1cc(/C=N/N2CCN(C3c4ccccc4-c4ccccc43)CC2)ccc1O,?,?,-5,-15%,0,?
CCS(=O)(=O)c1ncc(Cl)c(C(=O)Nc2ccc(S(=O)(=O)N3CCCC(C)C3)cc2)n1 (configuration not stated),-7%,7.3µM*,-9,5%,-104*,2.6µM*
